Measured values reported in ChEMBL document CHEMBL1157539, “Thousands of chemical starting points for antimalarial lead identification” (Nature, 2010).

test system: HepG2; assay: GSK_TCMDC: Percent inhibition of human HepG2 cell line. Test compounds present at 10uM.; type: functional

Compound	Inhibition [%]
COc1ccc2c(c1C1CCN(CCCCNC(=O)c3ccc(-c4ccc(Cl)cn4)cc3)CC1)CCCC2	29
O=C(Nc1ccc(-c2csc(-c3nc4ccccc4[nH]3)c2)cc1)Nc1ccc(F)c(F)c1F	67
C=CCC(CC=C)N1C(=O)C(c2ccccc2)(c2ccccc2)N=C1N.O=CO	35
Nc1nc(N)c2c(ccc3c2ccn3C2C=CCCC2)n1 (stereo not given)	68
Clc1ccc(-c2cc(-c3csc(Nc4ccncc4)n3)on2)cc1	1
COc1ccc2ncc(F)c(CCN3CC(O)C(CNCc4ccc(F)cc4)C3)c2n1.Cl (stereo not given)	38
NCc1cccc(-c2ccc3ccnc(N)c3c2)c1	7
NC1CCCN(Cc2cccc(-c3cccc(-c4nc5ccccc5[nH]4)c3)c2)C1.O=C(O)C(F)(F)F (stereo not given)	24
Fc1ccc2[nH]c(-c3ccc(-c4ccc(CN5CCCCC5)cc4)s3)nc2c1.O=C(O)C(F)(F)F	42
CC(C)C[C@H](Nc1ccc(C#N)c2ccccc12)C(=O)NC(C)(C)C12CC3CC(CC(C3)C1)C2.O=C(O)C(F)(F)F	19
Cc1nc(NC(=N)N)nc2ccc(C(C)(C)C)cc12.Cl	4
Oc1cc(Nc2ccnc3cc(-c4ccc(CN5CCCCC5)o4)c(Cl)cc23)c(Cl)cc1F	0
COc1ccc2nccc([C@@H](O)CN3CCC(NCCNc4ccccn4)CC3)c2c1.O=C(O)C(=O)O	18
Cc1cccc2nc(-c3cccc(-c4ccc(CNCc5ccc(S(C)(=O)=O)cc5)cc4)c3)[nH]c12.O=C(O)C(F)(F)F	8
CN(C)CCNC(=O)c1ccc2c(c1)n(C1CCN(S(=O)(=O)c3ccc(-c4ccccc4)cc3)CC1)c(=O)n2CC1CCCCC1	47
Cc1cccc2nc(-c3ccc(-c4cccc(CN5CCN(c6ccncc6)CC5)c4)cc3)[nH]c12.O=C(O)C(F)(F)F	50
Cc1ccc(F)c(C(=O)Nc2cccc(-c3nn4ccccc4c3-c3ccnc(Nc4cccc(F)c4)n3)c2)c1F	35
COc1ccc(Cl)cc1NC(=O)Nc1ccc2c(c1)CCN(C1CCC1)CC2.Cl	38

Compound	Inhibition [%]
COc1cc2ncnc(Nc3ccc(OCc4ccccc4)c(C(F)(F)F)c3)c2cc1OC.Cl	8
CC(Cc1ccc(NC(=O)c2ccc(CNCc3ccccc3)cc2)cc1)N(CCc1cccc(Cl)c1)C(=O)OC(C)(C)C (stereo not given)	16
O=C(Nc1cccc(-c2nn3ccccc3c2-c2ccnc(Nc3cccc(-c4cnco4)c3)n2)c1)C1CCCCC1	71
O=C1C2C(c3ccc(Cl)c(Cl)c3)N3CC(OCc4ccccc4)CC3(C(=O)O)C2C(=O)N1c1ccc(Br)cc1 (stereo not given)	14
Cn1cncc1C(=O)Nc1cccc(-c2ccc(-c3nc4cc(F)ccc4[nH]3)s2)c1	0
COc1ccc(C2CC(c3cccs3)=NN2C(=O)COc2cccc3c2CCCC3O)cc1OC (stereo not given)	5
COc1cccc2cc(C(=O)N[C@@H](CC(C)C)C(=O)N[C@H](/C=N/N3C(=O)CN(Cc4ccccc4)C3=O)CCc3ccccc3)oc12	14
Cc1sc2nc(CSc3ccccc3)nc(N3CCN(CC(=O)N4CCCC4)CC3)c2c1C	19
CCOc1ccc(/C=C/C(=O)Nc2cccc3c2CCN(C)C3)cc1.Cl	0
CN1CCN(CC(=O)Nc2ccc(-c3cccc(-c4nc5cc(F)ccc5[nH]4)c3)cc2)CC1	18
CCN(CC)CCCNc1nccc(N(C)c2ccc(NC(=O)Nc3cc(C(F)(F)F)ccc3F)cc2)n1.O=C(O)C(F)(F)F	96
C=Cc1cc(NC(=O)N2CCc3cc(OC)c(C(F)(F)F)cc32)cc(-c2cccnc2)c1	7
CC(Cc1ccc(C(=O)OCCOC(=O)c2ccc(CC(C)NCC(O)c3cccc(C(F)(F)F)c3)cc2)cc1)NCC(O)c1cccc(C(F)(F)F)c1 (stereo not given)	10
Cn1cnc(CCNC(=O)c2cccc(-c3csc(-c4nc5ccccc5[nH]4)c3)c2)c1	33
O=C(Nc1cccc(CN2CCCN(Cc3ccc(O)cc3)CC2)c1)c1ccc2ccccc2c1.O=C(O)C(F)(F)F	20
CCCc1cc(Cc2cnc(N)nc2N)ccc1OCCCCCC(=O)OCC	0
COc1cc(NC(=O)N2CCOC(CCN3CCC4(CCc5ccccc54)CC3)(c3ccc(Cl)c(Cl)c3)C2)cc(OC)c1OC (stereo not given)	17
